PubChem BioAssay AID493011 (Sanford-Burnham Center for Chemical Genomics, 2011)
The whole screen tested about 330,000 compounds, of which about 1,400 (0.42%) were called active. Many of the other results were omitted from the sample, so actives are more common in it than they were. Values without a mark were called inactive.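 How the source made its calls: active means at least 40% inhibition at 20 µM here, with at most 30% in a related deaminase screen; inactive means the rest.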

The compounds below were run against DNA dC->dU-editing enzyme APOBEC-3A (Homo sapiens) (UniProt P31941) (assay: blockers of A3A cytidine deamination on DNA – biochemical, FAM/TAMRA oligo cleavage fluorescence, selectivity assay for APOBEC3G inhibitor project, primary screen (AID 493011;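 further: plate controls were A3A with DMSO for no effect and wells lacking A3A enzyme for full effect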)). Conditions: recombinant A3A, FAM/TAMRA ssDNA deamination fluorescence; at 20 µM; hits give high values.
Chain of DNA dC->dU-editing enzyme APOBEC-3A (Homo sapiens) (P31941 whole entry, looked up): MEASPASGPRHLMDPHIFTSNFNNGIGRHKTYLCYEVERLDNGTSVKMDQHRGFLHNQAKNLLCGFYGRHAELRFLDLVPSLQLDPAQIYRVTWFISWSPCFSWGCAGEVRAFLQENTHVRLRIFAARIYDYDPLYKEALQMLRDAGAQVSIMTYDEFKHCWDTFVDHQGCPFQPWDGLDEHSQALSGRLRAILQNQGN

Structure (SMILES) | inhibition
Cc1ccc(-c2nc(C#N)c(NCCCn3ccnc3)o2)cc1 | 0.374%
CCCCCCCC[n+]1cccc(C(=O)N2c3c(nc(N)[nH]c3=O)NC(C)C2C)c1 (stereo unspecified) | 66.2% (active)
COc1ccc(Cc2nnc(NC(=O)c3ccc(OC)cc3OC)s2)cc1 | 52.7% (active)
CCN1C(=O)N[C@@H](c2ccccc2)C(C(=O)OC)=C1C | 4.12%
COc1ccccc1NC(=O)Nc1nnc(Cc2ccc(F)cc2)s1 | 0.132%
CC(C)(CSc1nncn1/N=C/c1ccco1)NS(=O)(=O)c1ccc(Cl)cc1 | 5.18%
Cc1ccc(CCCOC(=O)C[N+]2(C)CCCC2)cc1 | 29.9%
O=[N+]([O-])c1cc(S(=O)(=O)N2CCCC2)ccc1NN=C1CCCC1 | -1.16%
COc1ccc2[nH]c(C)c(CCN(Cc3cccs3)C(=S)Nc3ccccc3OC)c2c1 | -5.52%
CCCc1cc(=O)[nH]c(SCc2ccc(C#N)cc2)n1 | -3.79%
COc1ccc(Cl)cc1NC(=O)COC(=O)c1ccc(Br)o1 | -2.56%
COc1ccc(C)cc1NC(=O)CNCc1cccs1 | -2.55%
Cc1ccc(NC(=O)COc2coc(CN3CCc4ccccc4C3)cc2=O)cc1Cl | -2.19%
Cc1cc2c(=O)n(CC(=O)NCC(=O)Nc3ccc(C(C)C)cc3)cnc2s1 | -11.2%
CCO[C@H]1OC(C(=O)N2CCN(Cc3ccccc3)CC2)=C[C@@H](c2cn(C(C)=O)c3ccccc23)[C@@H]1CCCO | -2.14%
Cc1ccc(CNC(=O)c2ccc(CS(=O)Cc3cccc(Cl)c3)o2)cc1 (stereo unspecified) | -4.67%
O=C(COC(=O)Cc1ccccc1F)NNC(=O)c1ccc(Cl)cc1 | 2.91%
CSc1ccccc1NC(=O)c1cnc2sc(C)cn2c1=O | 0.854%
CCOC(=O)c1ccc(NC(=O)CSc2ncccn2)cc1 | 66.1% (active)
CN(c1ccccc1)S(=O)(=O)c1cc(C(=O)Nc2nc3ccccc3[nH]2)ccc1Cl | 2.16%
NS(=O)(=O)c1ccc(CNC(=O)c2cccc(Oc3ccccc3)c2)cc1 | -0.736%
Cc1nnc(N/N=C/c2ccccn2)[nH]c1=O | 42.1% (active)
Cc1ccc(C(=O)N/N=C\c2cc(Br)c(Br)o2)cn1 | 44.2% (active)

Structure (SMILES) | inhibition
CC(C)Cc1ccc(C(C)C(=N)N)cc1 (stereo unspecified) | 2.27%
Cc1sc(NC(=S)NC(=O)c2cccs2)nc1-c1ccc(CC(C)C)cc1 | 2.88%
CCOC(=O)c1ccccc1NC(=O)CSc1nc2ccccc2c(=O)[nH]1 | 1.48%
O=C(CSc1nc2ccccc2c(=O)[nH]1)Nc1nc(-c2ccc(Br)cc2)cs1 | 44.5% (active)
CC(C)Cn1c(N2CCN(C(=O)/C=C/c3ccccc3)CC2)nc2ccccc21 | -1.07%
CC(=O)c1cccc(NC(=O)c2cc(C)nn2-c2ccccc2)c1 | -0.424%
CCCN1C2=C(C(=O)CCC2)C(c2ccc(O)c(Br)c2)C2=C1CCCC2=O | 68.9% (active)
Cc1cn(C2OC[C@@H](O)[C@@H]2CO)c(=O)[nH]c1=O (stereo partly specified) | -1.23%
Cc1cccc(N2CCN(C(=O)COCc3cc(-c4ccc5c(c4)OCO5)on3)CC2)c1C | -0.313%
Cc1cc(=O)[nH]c(SCc2cccc(F)c2)n1 | -0.614%
CC[C@]12c3[nH]c4cc(CCC(=O)N(C)C)ccc4c3CCN1C(=O)[C@@H](CC(=O)NCc1ccco1)C[C@@H]2C(=O)N1CCN(C(=O)c2ccco2)CC1 | 2.69%
CC1CCCCC1NC(=O)NC(=O)COC(=O)C1=NN(c2ccccc2)C(=O)CC1 (stereo unspecified) | 1.05%
CCn1c(SCC(=O)Nc2cccc(F)c2)nnc1-c1cc2cc(Br)ccc2o1 | 49.5% (active)
COc1ccc(S(=O)(=O)N2CCCC(C(=O)Nc3ccc(NC(=O)c4ccccn4)cc3)C2)cc1 (stereo unspecified) | 0.311%
O=C1c2oc3ccccc3c(=O)c2C(c2cccc(O)c2)N1c1ccccn1 (stereo unspecified) | 51.3% (active)
C/C=C(/C)C(=O)OC1Cc2c(ccc3ccc(=O)oc23)OC1(C)C (stereo unspecified) | -4.35%
COc1cccc(NC(=O)CN(C)C(=O)/C=C/c2cc(OC)ccc2OC)c1 | -6.53%
COCCN1C(=O)c2oc3c(C)cc(C)cc3c(=O)c2C1c1cccc(O)c1 (stereo unspecified) | -3.14%
COC(=O)C1=C(C)N(Cc2ccccc2)C(=NCCCOC(C)C)N[C@H]1c1ccccc1 | 45.5% (active)
CCn1c(CNC(=O)c2ccco2)nnc1SCC(=O)Nc1cccc(F)c1 | 0.913%
CCc1c(C)nc2ncnn2c1N1CCC(C(=O)NCc2ccc3c(c2)OCO3)CC1 | 2.23%
O=C(NC1CC1)C1CCCN(C(=O)NC2CCCCC2)C1 (stereo unspecified) | -2.29%
Cc1sc2nc(CSCC(=O)NC3CCCCC3)[nH]c(=O)c2c1C | -2.29%
